Measured values: PubChem BioAssay (NCATS)
“And” between values parts separate entries of the source, which are not always exact repeats. Identical values can stand only once. Records with an inconclusive call do not appear. The source made the active and inactive calls. Unless noted, the call rests on the fitted dose curve; in most records, active means well fitted curve in the direction sought with a large enough effect; inconclusive means small, poorly fitted or top-dose-only effect, or another doubt; inactive means no such curve, though single readings can be large; an effect the other way counts as inactive or inconclusive.

Experiments:
[1] = target: Mitogen-activated protein kinase 10 (Mus musculus) (UniProt Q61831); experiment: JNK3 AlphaScreen Assay (AID 530; active means well fitted curve in either direction with a large enough effect, not every such curve was filed as active;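 further: kinase came from lysate of stimulated human HepG2 cells; signal reports phosphorylation of biotinylated GST-cJun 1-79 at Ser73 with 10 µM ATP; series mostly up to about 57 µM; on the % scale 0 is the no-effect control and ±100 the full control effect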)
Method in brief: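 Inhibitors reduce antibody binding to phosphorylated biotin-cJun, lowering AlphaScreen luminescence. Lysates from HepG2 cells pre-activated by IL-1beta plus TNF-alpha supplied JNK3; compounds were titrated.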

[2] = Cell Viability - HUV-EC-C (AID 542);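 further: cells exposed to compound for 40 hours; on the % scale 0 is the no-effect control and ±100 the full control effect; nearly all actives have a fitted effect of over 35% in size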
Method in brief: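 qHTS cytotoxicity: HUV-EC-C, 1000 cells/well, 5 hr settle, compound 40 hr 37 °C, CellTiter-Glo, luminescence. AC50 via Hill equation.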

[3] = Cellular Toxicity (caspase-3) H-4-II-E (AID 663); conditions: Potency: caspase-3 activation;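 further: cells exposed to compound for 16 hr before readout; 0% = DMSO basal and 100% = 100 µM tamoxifen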
Method in brief: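 Luminescence from caspase-cleaved aminoluciferin substrate, read 20 min after reagent addition, reports caspase 3/7 activation in rat H-4-II-E cells after 16 hr compound exposure. Normalized to DMSO (basal) and 100 uM tamoxifen (100%); AC50 from Hill fits.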

[4] = MultiTox-Fluor Cytotoxicity Assay - LYMP1-002 - Live Cells (AID 955); further: on the % scale 0 is the no-effect control and ±100 the full control effect
Method in brief: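 Read-out is live-cell protease activity (cell-permeant GF-AFC substrate, fluorescence Ex/Em=405/510), where a decrease indicates acute toxicity. Human lymphoblastoid cells were treated 16 hours at 37 C in a concentration series, and AC50 values came from standard Hill modelling.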

[5] = MultiTox-Fluor Cytotoxicity Assay - LYMP1-003 - Live Cells (AID 962);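 further: 0% = DMSO only and full loss = 92 µM tetraoctylammonium bromide; cytotoxic hits lower the live-cell protease signal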
Method in brief: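 qHTS, 1536-well; 2500 cells/well LYMP1-003; 5 hr 37 C settle; cpd 16 hr 37 C; MultiTox-Fluor reagent 60 min RT; live-cell protease fluor. 405/510; Hill-fit AC50; tetraoctylammonium bromide pos. ctrl.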

[6] = Cell Viability - LYMP2-009 (AID 968);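 further: series mostly up to about 92 µM; 0% = DMSO alone and the full-kill end = tetraoctylammonium bromide at 92 µM; nearly all actives have a fitted effect of over 55% in size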
[7] = Cell Viability - LYMP2-011 (AID 969);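 further: 0% = DMSO only and full inhibition = 92 µM tetraoctylammonium bromide; nearly all actives have a fitted effect of over 60% in size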
Method in brief: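 2500 cells/well, 5 hr 37 C; compound added, 24 hr 37 C; CellTiter-Glo 30 min RT; luminescence. qHTS concentration-response, Hill-equation AC50. Tetraoctylammonium bromide positive control.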

[8] = Cell Viability - LYMP2-017 (AID 972); further: series mostly up to about 92 µM; on the % scale 0 is the no-effect control and ±100 the full control effect; nearly all actives have a fitted effect of over 55% in size
Method in brief: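 2500 cells/well, 5 h 37 C; cpd 24 h 37 C in complete medium; CellTiter-Glo, 30 min RT; luminescence (ATP). AC50 via Hill fit, qHTS.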

[9] = Cell Viability - LYMP2-021 (AID 974);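 further: compound exposure lasts 24 hours at 37 °C; on the % scale 0 is the no-effect control and ±100 the full control effect; nearly all actives have a fitted effect of over 55% in size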
Method in brief: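 Plate 2500 lymphoblastoid cells per well and incubate 5 hr at 37 C. Add compounds over a concentration range and incubate 24 hr at 37 C. Add CellTiter-Glo, wait 30 min at room temperature, read luminescence.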

[10] = Cell Viability - LYMP2-025 (AID 976);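 further: series mostly up to about 92 µM; plate controls were DMSO only for no effect and tetraoctylammonium bromide control for full effect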
Method in brief: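 Seed 2500 LYMP2-025 cells/well; 5 hr at 37 C; add compound; 24 hr at 37 C; add CellTiter-Glo; 30 min RT; read luminescence. AC50 from Hill-modelled concentration-response.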

[11] = Cell Viability - LYMP2-018 (AID 985);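 further: compound exposure lasted 24 hr at 37 °C; plate controls were DMSO only for no effect and tetraoctylammonium bromide at 92 µM for full effect; nearly all actives have a fitted effect of over 50% in size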
Method in brief: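 Luminescent ATP signal (CellTiter-Glo, read after 30 min at room temperature) reports viable cells after 24 hr compound treatment at 37 C. Concentration-response data were fitted to the standard Hill equation for AC50.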

[12] = qHTS assay for small molecule activators of the nuclear factor-kappa B (NF-kB) signaling pathway (AID 651749; active means well fitted activation curve with a large enough effect in the signal ratio; the % refers to the signal ratio; further: series mostly up to about 77 µM; % of control where 0% means no effect); conditions: NF-kB-bla ME-180 cells, beta-lactamase FRET ratio, 16 h; stronger effect = higher value
Method in brief: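 Screening used 2,000 ME-180 reporter cells per well exposed to pinned compound (23 nL) or DMSO; after 16 hr at 37C, beta-lactamase expression under NF-kB control was assessed through FRET.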

[13] = qHTS assay for small molecule antagonists of the retinoid-related orphan receptor gamma (ROR-gamma) signaling pathway - cell viability counter screen (AID 720652; active means well fitted curve in the direction sought with a large enough effect in the repeat runs; an effect the other way counts as inactive or inconclusive;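 further: series mostly up to about 92 µM; compound exposure lasted 16 hr before ATP read; on the % scale 0 is the no-effect control and ±100 the full control effect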)
Method in brief: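 Luminescence from CellTiter-Glo after 30 min at room temperature reported cellular ATP as the cytotoxicity measure. Cells were the CHO reporter line with doxycycline-induced ROR-gamma expression, exposed to compound for 16 hr at 37 C.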

[14] = target: Nuclear receptor subfamily 1 group I member 2 (Rattus norvegicus) (UniProt Q9R1A7); experiment: qHTS assay for small molecule activators of the rat pregnane X receptor (rPXR) signaling pathway (AID 651751; call rule not given here; further: 0% is about no effect); conditions: rPXR reporter cells, luciferase (One-Glo), 24 h
Nuclear receptor subfamily 1 group I member 2 (Rattus norvegicus), sequence (Q9R1A7 whole entry, looked up): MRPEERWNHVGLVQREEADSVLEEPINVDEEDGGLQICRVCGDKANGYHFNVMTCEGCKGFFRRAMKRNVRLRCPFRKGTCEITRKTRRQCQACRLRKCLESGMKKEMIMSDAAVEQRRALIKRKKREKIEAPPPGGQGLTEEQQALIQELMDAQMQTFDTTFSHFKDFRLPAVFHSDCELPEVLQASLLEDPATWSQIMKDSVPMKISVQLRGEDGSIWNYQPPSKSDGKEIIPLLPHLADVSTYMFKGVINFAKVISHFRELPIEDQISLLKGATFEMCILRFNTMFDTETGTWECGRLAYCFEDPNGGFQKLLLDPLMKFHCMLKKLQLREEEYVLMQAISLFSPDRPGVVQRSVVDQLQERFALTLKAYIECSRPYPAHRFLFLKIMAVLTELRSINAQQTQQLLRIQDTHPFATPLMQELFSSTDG

[15] = qHTS assay for small molecule activators of the human pregnane X receptor (PXR) signaling pathway (AID 720659; call rule not given here; further: 0% is about no effect)
[16] = Cell Viability - MRC5 (AID 434; calls by dose curve;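 further: potency means the concentration at half of the fitted maximal effect; cells exposed to compound for 40 hours at 37 °C; potency reflects cytotoxicity seen as loss of intracellular ATP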); conditions: MRC5 lung fibroblast viability, qHTS
Method in brief: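 MRC5 normal human lung fibroblasts (1500/well) were treated with compounds for 40 hr at 37 °C in complete medium, and viable cells were measured as intracellular ATP by CellTiter-Glo luminescence. AC50 came from Hill fits, normalized to DMSO and 100 uM tamoxifen.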

[17] = Cell Viability - LYMP2-006 (AID 978); further: series mostly up to about 92 µM; on the % scale 0 is the no-effect control and ±100 the full control effect; nearly all actives have a fitted effect of over 60% in size
Method in brief: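 Human lymphoblastoid cells, 2500 per well, were preincubated 5 hr at 37 C, then exposed to compounds for 24 hr at 37 C in complete medium. Viability was read as intracellular ATP by CellTiter-Glo luminescence; AC50 from Hill-equation fits of qHTS concentration-response data.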

[18] = Cell Viability - LYMP2-007 (AID 979);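 further: cells exposed to compound for 24 h before reading; 0% = DMSO only and the negative end = 92 µM tetraoctylammonium bromide; nearly all actives have a fitted effect of over 60% in size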
Method in brief: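 Luminescent ATP signal (CellTiter-Glo) serves as the viability read-out after 24 hr compound treatment of lymphoblastoid cells in complete medium at 37 C. Concentration-response data were fitted to the Hill equation to give AC50 values.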

[19] = Cell Viability - LYMP2-024 (AID 988);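 further: plate controls were DMSO only for no effect and 92 µM tetraoctylammonium bromide for full effect; nearly all actives have a fitted effect of over 60% in size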
Method in brief: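 Steps: seed 2500 cells/well, 5 hr 37 C; add compound, 24 hr 37 C; add CellTiter-Glo, 30 min room temperature; read luminescence. AC50 derived by Hill modelling of concentration-dependent ATP loss.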

[20] = Cell Viability - LYMP1-003 - Assay at 40 hr (AID 964)
Method in brief: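 Cells were seeded at 2500 per well and incubated 5 hr at 37 C. Compounds were added across a concentration series and left 40 hr at 37 C. CellTiter-Glo was added for 30 min at room temperature before luminescence reading.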

O=C(O)C(Br)CBr (stereo not given)
inactive: Potency [1] | Potency [2] | Potency [3] | outcome [4] | outcome [5] | Potency [6] | Potency [7] | Potency [8] | Potency [9] | Potency [10] | Potency [11] | activation [12] 1.48% | Potency [13] | max response [14] -3.61% | outcome [15]

O=S(=O)(Cl)c1ccccc1
inactive: Potency [16] > 92 µM | Potency [1] | Potency [2] | Potency [3] | outcome [4] | outcome [5] | Potency [6] | Potency [9] | Potency [10] | Potency [17] | Potency [18] | Potency [11] | Potency [19] | activation [12] 0.118% and -0.385% | Potency [13] | max response [14] -0.19% and -2.18% | outcome [15]

Cc1ccc([N+](=O)[O-])cc1
inactive: Potency [16] > 92 µM | Potency [1] | Potency [2] | Potency [3] | Potency [20] | Potency [6] | Potency [7] | Potency [8] | Potency [9] | Potency [10] | Potency [17] | Potency [18] | Potency [19] | Potency [13] | max response [14] 3.32% | outcome [15]

CCBr
inactive: Potency [16] > 92 µM | Potency [1] | Potency [3] | outcome [4] | Potency [6] | Potency [8] | Potency [9] | Potency [10] | Potency [17] | Potency [11] | Potency [19] | activation [12] -0.926% | Potency [13] | max response [14] 4.52% | outcome [15]

Nc1ccc2ccccc2c1
inactive: Potency [16] > 92 µM | Potency [1] | Potency [2] | Potency [3] | outcome [4] | outcome [5] | Potency [20] | Potency [6] | Potency [7] | Potency [8] | Potency [9] | Potency [17] | Potency [18] | Potency [11] | Potency [19] | Potency [13] | outcome [15]

OCCOCCO
inactive: Potency [16] > 92 µM | Potency [1] | Potency [2] | Potency [3] | outcome [5] | Potency [20] | Potency [6] | Potency [7] | Potency [9] | Potency [10] | Potency [17] | Potency [18] | Potency [19] | Potency [13] | max response [14] 3.46% | outcome [15]

CCOS(C)(=O)=O
inactive: Potency [16] > 92 µM | Potency [2] | Potency [3] | outcome [5] | Potency [20] | Potency [6] | Potency [7] | Potency [8] | Potency [9] | Potency [17] | Potency [11] | Potency [19] | activation [12] 0.8% | Potency [13] | max response [14] 1.86% | outcome [15]

COC(=O)Nc1nc2ccccc2[nH]1
inactive: Potency [1] | Potency [3] | outcome [4] | outcome [5] | Potency [6] | Potency [7] | Potency [8] | Potency [9] | Potency [10] | Potency [17] | Potency [18] | Potency [11] | Potency [19] | Potency [13]

COc1cc(-c2ccc(N)c(OC)c2)ccc1N
inactive: Potency [16] > 92 µM | Potency [2] | Potency [3] | outcome [4] | outcome [5] | Potency [20] | Potency [8] | Potency [9] | Potency [10] | Potency [17] | Potency [18] | Potency [11] | Potency [19] | activation [12] 0.354% and 3.2% and 2.92% | max response [14] 3.75% and 3.76% and 11%

O=C(O)c1cccc(Cl)c1
inactive: Potency [1] | Potency [2] | outcome [4] | Potency [20] | Potency [6] | Potency [7] | Potency [8] | Potency [9] | Potency [10] | Potency [18] | Potency [11] | activation [12] -1.59% | Potency [13] | max response [14] 0.516% | outcome [15]

Clc1ccc(C(Cl)(Cl)Cl)c(Cl)c1
inactive: Potency [1] | Potency [2] | Potency [3] | outcome [4] | outcome [5] | Potency [20] | Potency [6] | Potency [18] | Potency [11] | Potency [19] | activation [12] -0.477% | Potency [13] | max response [14] -3.95% | outcome [15]

CCOP(=S)(OCC)SCCSCC
inactive: Potency [16] > 92 µM | Potency [2] | Potency [3] | outcome [5] | Potency [20] | Potency [7] | Potency [8] | Potency [9] | Potency [11] | Potency [19] | activation [12] -0.799% and -0.139% | Potency [13] | max response [14] 1.52% and -3.09%

Cc1ccc(OP(=O)(Oc2ccc(C)cc2)Oc2ccc(C)cc2)cc1
inactive: Potency [16] > 92 µM | Potency [2] | outcome [4] | outcome [5] | Potency [20] | Potency [6] | Potency [7] | Potency [8] | Potency [9] | Potency [10] | Potency [17] | Potency [18] | Potency [11] | Potency [19] | activation [12] -1% and 2.01%

CCCBr
inactive: Potency [16] > 92 µM | Potency [1] | Potency [2] | Potency [3] | outcome [4] | outcome [5] | Potency [6] | Potency [8] | Potency [10] | Potency [17] | Potency [18] | Potency [11] | Potency [19] | Potency [13] | max response [14] -1.34% | outcome [15]

Cc1ccccc1[N+](=O)[O-]
inactive: Potency [16] > 92 µM | Potency [2] | Potency [3] | outcome [4] | outcome [5] | Potency [6] | Potency [7] | Potency [9] | Potency [10] | Potency [17] | Potency [18] | Potency [11] | Potency [19] | activation [12] 3.11% | Potency [13] | max response [14] -2.44% | outcome [15]

C=CCO
inactive: Potency [1] | Potency [2] | Potency [3] | outcome [4] | outcome [5] | Potency [20] | Potency [6] | Potency [7] | Potency [8] | Potency [9] | Potency [10] | Potency [17] | Potency [18] | Potency [11] | Potency [19] | activation [12] 0.305% | Potency [13] | max response [14] -2.14% | outcome [15]
